Results reported in PubChem BioAssay (NCI).
The panel holds about 83,000 compounds, 20% with a hit somewhere; the sample as a whole holds those more often.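 Values shown are percent growth following 48 h exposure of cells in 96-well plates to a single concentration of compound; below 10 was considered active.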 Values without a mark were called inactive. Calls of active or inactive are those of the source.

Key:
Assay in all cases: NCI-60 one-dose screen, 48 h (100 = growth as untreated, 0 = no growth, -100 = all killed)
Settings in all cases: 10 µM unless noted
[1] = tested on: EKVX NSCLC
[2] = tested on: SN12C renal
[3] = tested on: UO-31 renal
[4] = tested on: TK-10 renal
[5] = tested on: ACHN renal
[6] = tested on: CAKI-1 renal
[7] = tested on: A498 renal
[8] = tested on: CCRF-CEM leukemia
[9] = tested on: MOLT-4 leukemia
[10] = tested on: SK-MEL-2 melanoma

For `CCNCCNc1cc(-c2ccc(C(=O)OC)cc2)c(C#N)c2nc3ccccc3n12`, the growth [1] was 84.8%, the growth [2] was 67.4% and the growth [3] was -11.3% (active). It also gave a growth [4] of 87.3%, a growth [5] of 36.4% and a growth [6] of 58.2%. The growth [7] was 81.9%, the growth [8] was -3.88% (active) and the growth [9] was 28.3%.
`CC(=O)Nc1nccs1` gave a growth [1] of 92.2%, a growth [2] of 97.2% and a growth [3] of 84.7%. For the same compound, the growth [4] was 99.9%, the growth [5] was 98.1% and the growth [6] was 101%. It also gave a growth [7] of 73.6%, a growth [8] of 96.4% and a growth [9] of 103%.
With `CC(/C=N/NC(=O)c1cc(-c2ccco2)[nH]n1)=C\c1ccccc1` the growth [1] was 89.2%, the growth [2] was 95% and the growth [3] was 96.8%. For the same compound, the growth [4] was 123%, the growth [5] was 93.1% and the growth [6] was 80.8%. It also gave a growth [7] of 110% and a growth [8] of 92.3%.
`COc1cc(NC(=O)c2cccc(-c3cc(=O)c4c(OC)c(OC)c(OC)cc4o3)c2)cc(OC)c1OC` gave a growth [10] of 41.7%, a growth [2] of 45.9% and a growth [3] of 20.9%. For the same compound, the growth [4] was 69.4%, the growth [5] was 56.7% and the growth [6] was 40.6%. For the same compound, the growth [7] was 57.4%, the growth [8] was 31.3% and the growth [9] was 10.4%.
`COc1cc2oc(-c3cccc(C(=O)Nc4ccc(C)cc4)c3)cc(=O)c2c(OC)c1OC` gave a growth [10] of 42.3%, a growth [2] of 31.6% and a growth [3] of 44.3%. For the same compound, the growth [4] was 53.3%, the growth [5] was 34.2% and the growth [6] was 2.16% (active). The growth [7] was 6.03% (active), the growth [8] was 34.7% and the growth [9] was 54.7%.
For `CCN(CC)S(=O)(=O)c1ccc(O)c(NC(=O)c2[nH]c(C)c(C(C)=O)c2CCc2ccc(Cl)cc2)c1`, the growth [1] was 78%, the growth [2] was 43% and the growth [3] was 23.5%. It also gave a growth [4] of 53.9%, a growth [5] of 36.2% and a growth [6] of 56.8%. For the same compound, the growth [7] was 26% and the growth [8] was 62%.
In the case of `O=C1C2=C(CCN(Cc3ccccc3)C2)N2CCN=C2N1Cc1ccc(F)cc1F`, the growth [1] was 30.2%, the growth [2] was 28.8% and the growth [3] was 32.5%. The growth [4] was 44.8%, the growth [5] was 35.6% and the growth [6] was 32.9%. For the same compound, the growth [7] was 14.6%, the growth [8] was 56.7% and the growth [9] was 74.1%.
Work on `CN(C)c1ccc(/C=C2\C=C(c3ccccc3)N(CCc3ccccc3)C2=O)cc1` yielded a growth [1] of 46.9%, a growth [2] of 89.8% and a growth [3] of 61%. For the same compound, the growth [4] was 88.7%, the growth [5] was 57.6% and the growth [6] was 76.9%. For the same compound, the growth [7] was 72.8% and the growth [8] was 102%.
For `Clc1ccc2[nH]c3c(NCCCN4CCOCC4)ncnc3c2c1`, the growth [10] was 94.5%, the growth [2] was 82.5% and the growth [3] was 57.2%. For the same compound, the growth [4] was 78.3%, the growth [5] was 45.1% and the growth [6] was 75.9%. For the same compound, the growth [7] was 58.4% and the growth [9] was 53.5%.
With `CCCCNC(=O)NS(=O)(=O)c1ccc(N2N=C(c3ccc(C)cc3C)CC2c2ccc(N(C)C)cc2)cc1` (configuration not stated) the growth [10] was 78%, the growth [2] was 59.4% and the growth [3] was 51.4%. For the same compound, the growth [4] was 83%, the growth [5] was 48.6% and the growth [6] was 63%. The growth [7] was 62.6%, the growth [8] was 43.3% and the growth [9] was 48.4%.
Compound `Fc1ccc(Nc2ccc3cc(OCCCN4CCOCC4)ccc3n2)cc1F` has a growth [1] of 61.2%, a growth [2] of 68.4% and a growth [3] of 19.5%. For the same compound, the growth [4] was 66.6%, the growth [5] was 67.2% and the growth [6] was 70.7%. For the same compound, the growth [7] was 36.8%, the growth [8] was 75.4% and the growth [9] was 61.9%.
For `Nc1c(C(=O)c2ccccc2)nnc2ncnn12`, the growth [10] was 92%, the growth [2] was 101% and the growth [3] was 101%. For the same compound, the growth [4] was 96%, the growth [5] was 122% and the growth [6] was 104%. For the same compound, the growth [7] was 71.2%, the growth [8] was 98.4% and the growth [9] was 95.8%.
For `Nc1nc(N)c(-c2ccc(Cl)cc2)c(/C=C/c2ccc([N+](=O)[O-])cc2)n1`, the growth [10] was 88.7%, the growth [2] was 93.6% and the growth [3] was 41.7%. The growth [4] was 109%, the growth [5] was 90.8% and the growth [6] was 86.3%. The growth [7] was -3.32% (active), the growth [8] was 34.8% and the growth [9] was 27.6%.
For `O=C(c1ccccc1)c1ccc(Cl)c([N+](=O)[O-])c1`, the growth [10] was 95.3%, the growth [2] was 97% and the growth [3] was -87.9% (active). For the same compound, the growth [4] was 107%, the growth [5] was 98.2% and the growth [6] was -2.29% (active). For the same compound, the growth [7] was 57.1%, the growth [8] was 13.5% and the growth [9] was 11.9%.
With `N#Cc1c(N)nc2c(nnn2-c2cccc(Br)c2)c1N` the growth [1] was 43.6%, the growth [2] was 93.4% and the growth [3] was 72.8%. It also gave a growth [4] of 119%, a growth [5] of 99% and a growth [6] of 98.1%. It also gave a growth [7] of 105%, a growth [8] of 97.9% and a growth [9] of 83.3%.
In the case of `CCOc1cccnc1/C=N/NC(N)=S`, the growth [10] was 52.2%, the growth [2] was 53.5% and the growth [3] was 9.56% (active). For the same compound, the growth [4] was 66%, the growth [5] was 35.7% and the growth [6] was 29%. The growth [7] was 3.97% (active), the growth [8] was 17.4% and the growth [9] was 7.07% (active).
With `COc1cc(NC(=O)c2cccc(-c3cc(=O)c4c(O)c(OC)c(OC)cc4o3)c2)cc(OC)c1OC` the growth [10] was 69.6%, the growth [2] was 63% and the growth [3] was 34.3%. The growth [4] was 74.8%, the growth [5] was 16.3% and the growth [6] was 62.5%. For the same compound, the growth [7] was 80.1%, the growth [8] was 58.1% and the growth [9] was 72.8%.
Work on `COC1=CC(c2ccc[nH]2)=N/C1=C\c1[nH]c(C)c(C(=O)OCCn2cc(CCC[C@@H]3Cc4cc(O)ccc4C4CC[C@]5(C)[C@@H](O)CC[C@H]5C43)nn2)c1C` (some centres not stated) yielded a growth [10] of 122%, a growth [3] of 44.7% and a growth [4] of 96.9%. It also gave a growth [5] of 66.5%, a growth [6] of 46.4% and a growth [7] of 49.6%. For the same compound, the growth [8] was 36.8% and the growth [9] was 62.1%.
In the case of `NC(N)=N/N=C/CO`, the growth [10] was 107%, the growth [2] was 109% and the growth [3] was 80.9%. It also gave a growth [4] of 98.7%, a growth [5] of 102% and a growth [6] of 99.4%. For the same compound, the growth [7] was 117%, the growth [8] was 93.8% and the growth [9] was 95.7%.
`CCOC(=O)c1sc2ccc(NCc3nc[nH]c3C)cc2c1NC(=O)c1cc(OC)c(OC)c(OC)c1` was tested, and the growth [10] was 84.1%, the growth [2] was 87.5% and the growth [3] was 70.4%. It also gave a growth [4] of 150%, a growth [5] of 65.1% and a growth [6] of 96%. For the same compound, the growth [7] was 101%, the growth [8] was 52.2% and the growth [9] was 88.2%.
In the case of `C=C1C(=O)O[C@H]2[C@H]1CC/C(Cn1cc(CNCCc3c[nH]c4ccc(Cl)cc34)nn1)=C\CC[C@@]1(C)O[C@@H]21`, the growth [1] was 84.1%, the growth [2] was 58.6% and the growth [3] was 80.1%. For the same compound, the growth [4] was 0.209% (active), the growth [5] was 54% and the growth [6] was 48.2%. The growth [7] was 90% and the growth [8] was -29.6% (active).
`COc1ccc(/C=C2\C=C(c3ccccc3)N(CCc3ccccc3)C2=O)cc1OC` was tested, and the growth [1] was 56.1%, the growth [2] was 53% and the growth [3] was -47.5% (active). The growth [4] was -3.91% (active), the growth [5] was -32.5% (active) and the growth [6] was 62%. The growth [7] was -75.4% (active), the growth [8] was 57.6% and the growth [9] was 34%.
In the case of `COc1ccc(O)c(-c2cc(-c3ccccc3)c(C#N)c(=O)[nH]2)c1`, the growth [1] was 104%, the growth [2] was 85.1% and the growth [3] was 68.2%. For the same compound, the growth [4] was 88.2%, the growth [5] was 106% and the growth [6] was 95.1%. The growth [7] was 65.9%, the growth [8] was 91.7% and the growth [9] was 102%.
`COc1ccc(-c2cc(-c3cc(OC)ccc3OC)[nH]c(=O)c2C#N)cc1` was tested, and the growth [1] was 96.5%, the growth [2] was 72% and the growth [3] was 64.4%. It also gave a growth [4] of 84.9%, a growth [5] of 85.3% and a growth [6] of 63%. The growth [7] was -1.35% (active), the growth [8] was 76.9% and the growth [9] was 44.3%.
In the case of `COc1cc2c(O)n(CCCn3ccnc3)c3c4cnc5cccc(c(=O)c3c2cc1OC)c54`, the growth [1] was 49.6%, the growth [2] was 19.2% and the growth [3] was 64.7%. It also gave a growth [4] of 92.7%, a growth [5] of 27.2% and a growth [6] of 66.4%. The growth [7] was 21.5%, the growth [8] was 11% and the growth [9] was 4.13% (active).
Work on `O=C1CSC(c2ccc(O)cc2)N1c1nnc(Cn2cnnc2)o1` (configuration not stated) yielded a growth [1] of 99.1%, a growth [2] of 85.9% and a growth [3] of 91.9%. For the same compound, the growth [4] was 131%, the growth [5] was 108% and the growth [6] was 79.4%. For the same compound, the growth [7] was 99.9%, the growth [8] was 49.1% and the growth [9] was 58.7%.
In the case of `O=C(O)CC1Sc2ccccc2NC1=O` (configuration not stated), the growth [1] was 113%, the growth [2] was 102% and the growth [3] was 86.3%. For the same compound, the growth [4] was 149%, the growth [5] was 95.5% and the growth [6] was 72.8%. It also gave a growth [7] of 124%, a growth [8] of 107% and a growth [9] of 92.5%.
